Results as given in PubChem BioAssay (NCATS).
Records with an inconclusive call do not appear. Unmarked numbers belong to inactive results. Activity calls are given as the source filed them. Calls follow the shape of the dose curve; as a rule, active = well fitted curve in the direction sought with a large enough effect; inconclusive = small, poorly fitted or top-dose-only effect, or another doubt; inactive = no such curve, though single readings can be large; an effect the other way counts as inactive or inconclusive.

Molecular target: Cytochrome P450 2C19 (Homo sapiens) (UniProt P33261)
Test: qHTS Assay for Inhibitors and Substrates of Cytochrome P450 2C19 (AID 899); also: nearly all actives have a fitted effect of over 60% in size; as to activity, negative = inhibition: % is scaled to controls: 0 for no effect and ±100 for the full control effect
Details: recombinant CYP2C19, luciferin-H EGE luminescence; series mostly up to 57.1 µM; activity, negative = inhibition: at the top concentration
In short: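 5nM enzyme + 10uM Luciferin-H EGE (=KM), 50mM KPO4; cpd pin-transferred, 10 min 37C; NADPH regen, 60 min 37C; stopped w/ luciferin detection reagent, 20 min; luminescence. Normalized to 57uM ketoconazole (AC100).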
Potency is read from the fitted curve at half-maximal effect.

Chain of Cytochrome P450 2C19 (Homo sapiens) (P33261 whole entry, looked up): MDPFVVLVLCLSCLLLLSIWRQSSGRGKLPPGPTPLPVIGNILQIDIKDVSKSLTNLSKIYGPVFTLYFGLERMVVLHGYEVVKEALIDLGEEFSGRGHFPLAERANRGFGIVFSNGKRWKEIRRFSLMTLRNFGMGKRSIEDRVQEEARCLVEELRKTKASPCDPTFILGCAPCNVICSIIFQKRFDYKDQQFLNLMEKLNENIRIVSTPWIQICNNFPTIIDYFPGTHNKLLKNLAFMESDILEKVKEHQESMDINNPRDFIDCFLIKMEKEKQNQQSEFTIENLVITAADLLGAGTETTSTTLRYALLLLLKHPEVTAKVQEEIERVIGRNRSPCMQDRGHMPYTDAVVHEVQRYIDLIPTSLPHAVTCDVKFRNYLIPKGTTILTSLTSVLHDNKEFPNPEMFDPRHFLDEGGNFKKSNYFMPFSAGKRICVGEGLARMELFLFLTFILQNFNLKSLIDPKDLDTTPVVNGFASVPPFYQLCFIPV

| Compound | activity, negative = inhibition [%] | Potency |
| --- | --- | --- |
| CC(C)[C@@H](CC(=O)N[C@@H]1CCCC[C@H]1C(=O)N[C@H](CC(=O)N[C@@H](CCC(=O)O)CC(=O)O)Cc1ccccc1)NC(=O)C[C@H](Cc1ccccc1)NC(=O)[C@@H]1CCCC[C@H]1N | -29.2 | – |
| CC(C)[C@@H](CC(=O)N[C@@H]1CCCC[C@H]1C(=O)N[C@H](CC(=O)N[C@@H](CCC(=O)O)CC(=O)O)Cc1ccccc1)NC(=O)C[C@H](Cc1ccccc1)NC(=O)[C@@H]1CNCC[C@H]1N | 5.79 | – |
| CC(C)C[C@@H](CC(=O)N[C@@H](CCCN)CC(=O)N[C@@H]1CCNC[C@H]1C(=O)N[C@H](CC(=O)N[C@@H](CCC(=O)O)CC(=O)O)CC(C)C)NC(=O)[C@@H]1CNCC[C@H]1N | -38.3 | – |
| CC(C)C[C@@H](CC(=O)N[C@H](CC(=O)N[C@@H]1CCCC[C@H]1C(=O)N[C@H](CC(=O)N[C@@H](CCC(=O)O)CC(=O)O)Cc1ccccc1)C(C)C)NC(=O)[C@@H]1CNCC[C@H]1N | 15.8 | – |
| CC(C)C[C@@H](CC(=O)N[C@@H](CCCN)CC(=O)N[C@@H]1CCNC[C@H]1C(=O)N[C@H](CC(=O)N[C@@H](CCC(=O)O)CC(=O)O)Cc1ccccc1)NC(=O)[C@@H]1CNCC[C@H]1N | -21.4 | – |
| CC(C)[C@@H](CC(=O)N[C@@H]1CCCC[C@H]1C(=O)N[C@H](CC(=O)N[C@@H](CCC(=O)O)CC(=O)O)Cc1ccccc1)NC(=O)C[C@H](Cc1c[nH]c2ccccc12)NC(=O)[C@@H]1CNCC[C@H]1N | -24.4 | – |
| NCCC[C@@H](CC(=O)N[C@@H]1CCNC[C@H]1C(=O)N[C@H](CC(=O)N[C@@H](CCC(=O)O)CC(=O)O)Cc1c[nH]c2ccccc12)NC(=O)C[C@H](Cc1ccccc1)NC(=O)[C@@H]1CCCC[C@H]1N | -35.1 | – |
| NCCC[C@@H](CC(=O)N[C@@H]1CCCC[C@H]1C(=O)N[C@H](CC(=O)N[C@@H](CCC(=O)O)CC(=O)O)Cc1ccccc1)NC(=O)C[C@H](Cc1c[nH]c2ccccc12)NC(=O)[C@@H]1CNCC[C@H]1N | 72.5 | – |
| CC(C)C[C@@H](CC(=O)N[C@@H](CCCN)CC(=O)N[C@@H]1CCNC[C@H]1C(=O)N[C@H](CC(=O)N[C@@H](CCC(=O)O)CC(=O)O)CC(C)C)NC(=O)[C@@H]1CCCC[C@H]1N | – | 15.8 µM (active) |
| CC(C)C[C@@H](CC(=O)N[C@H](CC(=O)N[C@@H]1CCCC[C@H]1C(=O)N[C@H](CC(=O)N[C@@H](CCC(=O)O)CC(=O)O)Cc1ccccc1)C(C)C)NC(=O)[C@@H]1CCCC[C@H]1N | -27.8 | – |
| NCCC[C@@H](CC(=O)N[C@@H]1CCNC[C@H]1C(=O)N[C@H](CC(=O)N[C@@H](CCC(=O)O)CC(=O)O)Cc1ccccc1)NC(=O)C[C@H](Cc1ccccc1)NC(=O)[C@@H]1CCCC[C@H]1N | -18.5 | – |
| CC(C)C[C@@H](CC(=O)N[C@@H](CCCN)CC(=O)N[C@@H]1CCNC[C@H]1C(=O)N[C@H](CC(=O)N[C@@H](CCC(=O)O)CC(=O)O)Cc1ccccc1)NC(=O)[C@@H]1CCCC[C@H]1N | 24.5 | – |
| CC(C)C[C@@H](CC(=O)N[C@@H](CCCN)CC(=O)N[C@@H]1CCCC[C@H]1C(=O)N[C@H](CC(=O)N[C@@H](CCC(=O)O)CC(=O)O)CC(C)C)NC(=O)[C@@H]1CNCC[C@H]1N | -17.9 | – |
| CC(C)C[C@@H](CC(=O)N[C@H](CC(=O)N[C@@H]1CCNC[C@H]1C(=O)N[C@H](CC(=O)N[C@@H](CCC(=O)O)CC(=O)O)Cc1c[nH]c2ccccc12)C(C)C)NC(=O)[C@@H]1CCCC[C@H]1N | -23 | – |
| NCCC[C@@H](CC(=O)N[C@@H]1CCCC[C@H]1C(=O)N[C@H](CC(=O)N[C@@H](CCC(=O)O)CC(=O)O)Cc1ccccc1)NC(=O)C[C@H](Cc1c[nH]c2ccccc12)NC(=O)[C@@H]1CCCC[C@H]1N | -16.1 | – |

Molecular target: Tyrosyl-DNA phosphodiesterase 1 (Homo sapiens) (UniProt Q9NUW8)
Test: Confirmation Assay for Inhibitors of Tyrosyl-DNA Phosphodiesterase (TDP1) (AID 489007); also: nearly all actives have a fitted effect of over 40% in size
Details: recombinant human TDP1 enzymatic activity, dose-response
In short: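 Recombinant E. coli-expressed Tdp1 (1 nM final) was preincubated with compounds 15 min at room temperature, then reacted 5 min with 15 nM 5'-biotin/3'-phosphotyrosine-FITC DNA substrate; cleavage read as loss of AlphaScreen signal (10 ug/ml beads, 10 min).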

Chain of Tyrosyl-DNA phosphodiesterase 1 (Homo sapiens) (Q9NUW8 whole entry, looked up): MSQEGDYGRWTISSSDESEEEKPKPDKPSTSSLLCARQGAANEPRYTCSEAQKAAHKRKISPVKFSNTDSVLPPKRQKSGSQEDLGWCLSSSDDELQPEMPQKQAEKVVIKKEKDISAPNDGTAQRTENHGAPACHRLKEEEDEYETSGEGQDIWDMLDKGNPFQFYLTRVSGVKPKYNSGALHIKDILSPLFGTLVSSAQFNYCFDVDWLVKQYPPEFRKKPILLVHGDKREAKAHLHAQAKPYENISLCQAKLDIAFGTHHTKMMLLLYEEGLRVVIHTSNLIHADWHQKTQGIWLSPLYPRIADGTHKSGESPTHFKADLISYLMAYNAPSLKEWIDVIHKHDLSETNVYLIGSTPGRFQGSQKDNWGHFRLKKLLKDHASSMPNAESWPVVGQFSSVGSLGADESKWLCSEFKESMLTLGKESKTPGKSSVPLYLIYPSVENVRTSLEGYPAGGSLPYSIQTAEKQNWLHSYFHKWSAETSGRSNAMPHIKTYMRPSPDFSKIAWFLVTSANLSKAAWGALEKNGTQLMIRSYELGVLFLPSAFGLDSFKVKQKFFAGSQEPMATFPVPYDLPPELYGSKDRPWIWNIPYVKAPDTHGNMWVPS

| Compound | Potency |
| --- | --- |
| O=C(O)c1ccc2ncsc2c1 | 39.8 µM (active) |
| CCN(CC)C(=O)CC(c1ccc(OC)cc1)c1c(OC)cc(OC)c2c(-c3ccccc3)cc(=O)oc12 (stereo not given) | 2.24 µM (active) |
| Cc1nc(SCC(=O)O)c(C#N)c2c1CCCC2 | 8.91 µM (active) |
| CC(=C/C(=O)O)/C=C/c1ccc(Cl)o1 | 39.8 µM (active) |
| O=C(N/N=C/c1ccc2c(c1)OCO2)c1cc2ccccc2o1 | 12.6 µM (active) |
| Cc1cc(C)c(C#N)c(SCc2ccccc2)n1 | 112 µM (active) |
| Cc1nc(S/C(=C/c2ccc(OCc3ccc(C(=O)O)cc3)cc2)C(=O)O)n[nH]1 | 35.5 µM (active) |
| Cc1nc(S/C(=C\c2ccc(-c3ccc(C(=O)O)c(Cl)c3)o2)C(=O)O)n[nH]1 | 3.55 µM (active) |
| Cc1ccc(Oc2cc(-n3nc(C)cc3C)ncn2)cc1 | 112 µM (active) |
| Nc1ccc2c(c1Cl)C(=O)c1ccc(N)c(Cl)c1C2=O | 3.55 µM (active) |
| Cc1ccc(S(=O)(=O)N(CC(=O)O)Cc2ccco2)cc1 | 20 µM (active) |
| Cc1ccc2nc(-c3ccncc3)cc(C(=O)Nc3ccc(OC(F)F)cc3)c2c1 | 70.8 µM (active) |
| O=S(=O)(O)c1ccc2c(c1)-c1nc-2nc2[nH]c(nc3nc(nc4[nH]c(n1)c1ccc(S(=O)(=O)O)cc41)-c1ccc(S(=O)(=O)O)cc1-3)c1ccc(S(=O)(=O)O)cc21 | 0.0282 µM (active) |
| Cc1ccc(S(=O)(=O)N2CCCCC2)cc1C(=O)Nc1ccc(S(=O)(=O)Nc2ncccn2)cc1 | 14.1 µM (active) |
| NC(=O)COC(=O)c1ccc(S(=O)(=O)NCc2ccco2)cc1 | 126 µM (active) |
| CCC(=O)c1ccc(CCCCCC(=O)O)s1 | 31.6 µM (active) |
| Cc1ccc(CNC(=O)CCS(=O)(=O)c2ccc(Br)cc2)cc1 | 12.6 µM (active) |
| O=C1NN(c2ccccc2)C(=O)/C1=C/c1ccc(-c2ccc(Cl)c(C(=O)O)c2)o1 | 7.08 µM (active) |
| O=C(N/N=C/c1cccc(Br)c1)c1ccc(Br)cc1 | 50.1 µM (active) |
| Cn1nnnc1SCC(=O)Nc1ccccn1 | 7.08 µM (active) |
| O=C(O)c1cccc(-n2cccc2/C=C2/NC(=O)N(c3ccc(Cl)cc3)C2=O)c1 | 1.62 µM (active) |
| O=C(O)c1ccc(CSc2n[nH]c(-c3ccco3)n2)cc1 | 39.8 µM (active) |
| Cc1ccc(S(=O)(=O)N2CC=C(C(=O)NCc3ccc(F)cc3)CC2)cc1 | 28.2 µM (active) |
| O=C(NC1CC1)c1cc(-c2ccco2)nc2ccccc12 | 3.55 µM (active) |
| O=C(O)C1C2C=CC(C2)C1C(=O)NCc1cccs1 (stereo not given) | 31.6 µM (active) |
